TSHR ag = qHTS Assay for Agonists of the Thyroid Stimulating Hormone Receptor; Potency, µM (titrated, usually from 57.1 µM), inactives show at the highest dose activation, most hits filed as activators; 73,000 tested, 0.48% active; HEK293-CNG-TSHR cells (CNG channel as cAMP sensor), membrane potential dye, cAMP; AID 926, 2007; Thyrotropin receptor (Homo sapiens), P16473; active = well fitted activation curve with a large enough effect in the main read-out, with a control signal flat, not every such curve was filed as active; inconclusive = small, poorly fitted or top-dose-only effect, or a change in a side signal; inactive = no such curve, though single readings can be large or run the other way; % of control where 0% means no effect;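 note: the control signal comes from parental cells without the receptor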
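cAMP rise detected as CNG-channel membrane depolarization by fluorescent dye (emission 590 nm), 30 min after compound, following 60 min dye loading containing 100 uM RO 20-1724 at room temperature. Cells: TSHR/CNG HEK 293, with parental CNG HEK 293 as control.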
HEK293 cAMP cs = qHTS Assay for Agonists of the Thyroid Stimulating Hormone Receptor: Activators of Intracellular cAMP Concentrations in Parental HEK 293. Potency, µM (series often up to 57.1 µM), for inactives: top-dose activation, usual class: activators. parental HEK293 CNG cAMP sensor, membrane potential fluorescence. 73,000 tested, 2.5% active. AID 938, 2007; note: % of control where 0% means no effect; nearly all actives have a fitted effect of over 55% in size
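Parental HEK 293 cells stably expressing a modified CNG channel (no TSHR) report cAMP rise as membrane depolarization. Membrane potential dye with 100 uM RO 20-1724 was loaded for 60 min at room temperature, then compound added for 30 min; fluorescence read at 590 nm.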
Tau filament bind = qHTS Assay for Tau Filament Binding. Microtubule-associated protein tau (Homo sapiens), P10636. 71,000 tested, 2% active. Potency, µM (highest dose often 57.1 µM), inactives show at the highest dose activity change, negative = inhibition. recombinant tau filaments, thioflavin S fluorescence, 15 h; filaments grown with octadecylsulfate alongside compound;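 note: % is set by controls: 0 for no effect and ±100 for the full control effect; actives lower thioflavin S fluorescence by blocking filaments or displacing dye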
Target sequence (P10636 whole entry, looked up): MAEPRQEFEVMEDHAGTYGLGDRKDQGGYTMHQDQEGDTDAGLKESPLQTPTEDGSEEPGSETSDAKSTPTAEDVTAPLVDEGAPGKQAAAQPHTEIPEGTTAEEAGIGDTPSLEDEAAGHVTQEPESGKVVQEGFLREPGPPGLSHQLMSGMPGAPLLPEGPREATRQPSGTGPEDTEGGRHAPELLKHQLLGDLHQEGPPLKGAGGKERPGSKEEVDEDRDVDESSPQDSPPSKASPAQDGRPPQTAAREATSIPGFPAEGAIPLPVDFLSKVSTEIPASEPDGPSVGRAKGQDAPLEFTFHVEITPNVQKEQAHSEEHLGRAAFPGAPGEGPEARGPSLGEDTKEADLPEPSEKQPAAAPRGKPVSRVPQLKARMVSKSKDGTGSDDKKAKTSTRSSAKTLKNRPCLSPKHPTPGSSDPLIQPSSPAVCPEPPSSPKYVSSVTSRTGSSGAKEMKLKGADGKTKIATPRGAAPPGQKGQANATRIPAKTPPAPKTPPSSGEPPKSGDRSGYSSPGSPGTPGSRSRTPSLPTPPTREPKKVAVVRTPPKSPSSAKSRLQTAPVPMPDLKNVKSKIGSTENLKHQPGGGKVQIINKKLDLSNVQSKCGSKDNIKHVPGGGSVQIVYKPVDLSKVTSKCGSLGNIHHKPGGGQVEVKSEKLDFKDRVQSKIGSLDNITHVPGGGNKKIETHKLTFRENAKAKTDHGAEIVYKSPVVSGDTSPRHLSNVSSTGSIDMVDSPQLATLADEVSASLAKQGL
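Thioflavine S fluorescence (ex 450, em 510 nm) reports filaments formed from 1 uM human tau plus 30 uM ODS over 15 h at 37 C (10 mM HEPES pH 7.4, 100 mM NaCl, 5 mM DTT); compounds displacing dye or blocking filaments lower signal.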
ERK AVP block = qHTS Assay for Inhibitors of the ERK Signaling Pathway using a Homogeneous Screening Assay. Potency, µM (highest dose often 57.5 µM), inactives show top-dose activity, negative = inhibition, hits mostly inhibitors. 72,000 tested, 0.99% active. AID 995, 2007. HEK293-V1b, vasopressin-stimulated pERK AlphaScreen; note: % is set by controls: 0 for no effect and ±100 for the full control effect; nearly all actives have a fitted effect of over 55% in size
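Overnight-seeded V1b-HEK293 cells in 1% FBS got compound, then vasopressin (25 nM final, 5 min, 37C), then lysis buffer. AlphaScreen detection of phospho-ERK; activity normalized to basal and full-stimulation controls.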
CRE Fsk mod = Cell signaling CRE-BLA (Fsk stim). CHO CRE-bla reporter (cAMP response element driving beta-lactamase), forskolin EC10, beta-lactamase ratio. Potency, µM (doses to about 38.2 µM), without a hit: top-dose activity change, negative = inhibition, usual class: activators. 71,000 tested, 2.5% active; active = well fitted activation curve with a large enough effect in the signal ratio, with a control signal flat, not every such curve was filed as active; inconclusive = small, poorly fitted or top-dose-only effect, or effect the other way, or a change in a side signal; the % refers to the signal ratio; note: % of control where 0% means no effect
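Modulation of forskolin signalling: compounds in titration series added with EC10 NKH 477 to CHO cells carrying a CRE-driven beta-lactamase reporter, 3 h, 37C. CCF4 FRET ratio (460/530 nm, ex 405 nm) gives %activity and AC50.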
The depositor's hits bear a star; i = inactive; ? = inconclusive; / = no result given; [ ] = dose if it differs, or a comment. Most compounds without a hit are left out; they make up all but 7.6% or so of the library. Unless noted, calls come from the whole dose curve; as a rule, active = well fitted curve in the direction sought with a large enough effect; inconclusive = small, poorly fitted or top-dose-only effect, or another doubt; inactive = no such curve, though single readings can be large; an effect the other way counts as inactive or inconclusive. Potency is the fitted concentration of half-maximal effect.

SMILES | TSHR ag | HEK293 cAMP cs | Tau filament bind | ERK AVP block | CRE Fsk mod
COc1ccc(-c2ccc(=O)n(Cc3cc(=O)n4ccccc4n3)n2)cc1 | 14.3% | 4.5% | -4.9% | 5.4% | 10µM*
O=c1c(O)c(-c2ccc(O)c(O)c2)oc2c(OC[C@H]3O[C@@H](O)[C@@H](O)[C@H](O)[C@@H]3O)c(O)cc(O)c12 | 10.2% | -1.1% | ? | / | 11.1%
COC(=O)c1ccc(C(NC(=O)OCc2ccccc2)/C(=C/[C@@H](C)C(=O)N[C@@H](CO)Cc2ccccc2)c2cccnc2)cc1 (stereo not given in full) | ? | ? | 11.7% | 14.4% | -21.1%
CNc1ncncc1-c1ccc(C(=O)N(C)C)cc1 | -1.9% | -3.0% | 5.6% | 21.7% | -11.4%
C#CCCCCCCCCCCCc1ccco1 | / | / | / | 21.1% | /
COC(=O)C1(C)C=CC2(CCCCC2)N1C(=O)c1ccccc1 (stereo not given) | ? | ? | -3.8% | 7.9% | -6.8%
Cc1ccc(OCC(=O)Nc2ccc(S(=O)(=O)Nc3onc(C)c3C)cc2)cc1 | / | 5.2% | -1.8% | 0.9% | -6.2%
COc1cccc(N2CCN(C(=O)c3ccc4nc(N5CCCCC5)sc4c3)CC2)c1 | 24.8% | 25.7% | 77.4% | 25.1µM* | 2.3%
O=C(NC1CCCCC1)C(c1ccccc1)N(Cc1ccco1)C(=O)Cn1cnc2ccccc21 (stereo not given) | ? | 20µM* | 1.6% | -16.9% | ?
COc1c(-c2coc3cc4c(cc3c2=O)CC(O)C(C)(C)O4)ccc2c1C=CC(C)(C)O2 (stereo not given) | / | / | / | 3.16µM* | /
COc1ccc2c(c1)c(CC(=O)O)c(C)n2Cc1ccc(F)cc1 | ? | ? | -0.8% | 8.7% | -7.2%
CCCCOC(=O)C1=C(C)Nc2ncnn2C1c1ccc(OC)c(OC)c1OC (stereo not given) | 3.4% | 7.8% | -3.4% | 5.1% | 9.1%
CCCC/C=C/C(NC(=O)CCc1ccccc1)c1ccccc1 (stereo not given) | ? | 10µM* | 3.3% | 19.7% | -9.2%
CC(C)CN1CCC2(CC1)CCN(S(=O)(=O)c1ccccc1)CC2 | 5.0% | 12.1% | 10.4% | 10.5% | -2.9%
CCC1=C2CC[C@H]3C(=O)N(CC(=O)OC)C(=O)[C@H]3[C@H]2[C@@]2(C)C(=NCCc3c[nH]c4ccccc34)OC(=O)N2C1=O | / | / | / | 24.6% | /
c1ccc(-c2nnn(CCN3CCCCC3)n2)cc1 | 1.4%[11.4 µM] | 9.0%[11.4 µM] | 0.6%[11.4 µM] | -16.7%[11.5 µM] | 3.0%[7.6 µM]
COc1ccccc1OCCn1cc(C(=O)c2ccco2)c2ccccc21 | ? | 25.1µM* | 21.6% | ? | ?
COc1cccc(NC(=O)c2ccncc2)c1 | 3.1% | 16.6% | -25.3% | 25.8% | 5.9%
CCCCc1ccc(Nc2nc(CCC)cc(=O)[nH]2)cc1 | 5.2% | -4.7% | 225.5% | -0.3% | -18.7%
CCn1c(SCC(=O)Nc2nc3ccccc3s2)nnc1-c1ccc(OC)cc1 | 10.6% | 14.9% | 164.6% | 18.1% | -1.9%
NC(=O)CSc1nc2scc(-c3ccco3)c2c(=O)n1-c1ccccc1 | / | -7.6% | -1.7% | ? | ?
Cc1nc2cnc(N(C)C)nc2n(C2CC2)c1=O | 8.8% | 25.1% | 7.3% | ? | 10µM*
Nc1nc(Nc2ccccc2)nc2c1ncn2[C@@H]1O[C@@H](CO)[C@H](O)[C@@H]1O | 3.8% | -3.5% | -8.0% | 1.6% | 12.0%
O=C(Nc1ccc(S(=O)(=O)N2CCCC2)cc1)c1ccc(CN2CCOCC2)cc1 | / | 26.0% | 1.6% | 10µM* | 6.3%
CSc1nc(N2CCOCC2)c2ccccc2n1 | 10.6% | -0.1% | -5.0% | -15.1% | 10µM*
SMILES | TSHR ag | HEK293 cAMP cs | Tau filament bind | ERK AVP block | CRE Fsk mod
COc1cc(C(=O)Nc2cc(-c3ccccc3)[nH]n2)cc(OC)c1OC | -11.6%[11.4 µM] | -5.2%[11.4 µM] | 12.9%[11.4 µM] | ? | 0.794µM*
N[C@@H](C(=O)O)[C@H](O)C(=O)O | 10.3% | 1.6% | -5.1% | / | -2.4%
COc1cc2c(cc1OC)C(=O)N(C)CC2 | 4.2% | 10.0% | ? | -19.9% | 15.8µM*
COC(=O)[C@@]1(Cc2ccccc2)[C@H]2c3cc(C(=O)N4CCCC4)n(Cc4ccccn4)c3C[C@H]2CN1C(=O)c1ccccc1 | ? | 3.16µM* | -6.3% | -2.8% | ?
COC(=O)[C@@]1(Cc2ccc(OC)cc2)[C@H]2c3cc(C(=O)N4CCCC4)n(Cc4ccc(O)c(OC)c4)c3C[C@H]2CN1C(=O)c1ccccc1 | ? | ? | 18.5% | 33.9% | ?
c1ccc2[nH]c(CSc3nnc(-c4ccncc4)o3)nc2c1 | 12.0% | 8.0% | -16.2% | -2.0% | 3.98µM*
COc1ccccc1-c1cc(NCc2cccc(C)c2)ncn1 | ? | 20µM* | 8.2% | ? | ?
O=C1c2ccccc2C(=O)c2c(NC3CCCCC3)ccc(Nc3ccc(S(=O)(=O)O)cc3)c21 | -3.0%[11.4 µM] | -10.7%[11.4 µM] | 3.16µM* | ? | -1.9%[7.6 µM]
CCC(=O)N[C@@H]1CCc2cccc(OC)c2C1 | 3.4% | 19.2% | ? | 10.2% | -3.0%
COc1ccc(OC)c(-c2cc(C(=O)Nc3c(C)nn(Cc4ccccc4Cl)c3C)no2)c1 | 18.3% | 9.5% | 368.8% | 12.2% | 2.51µM*
Cc1cccc([C@@H]2CN(C)CCc3c2cc(O)c(O)c3Cl)c1 | ? | 25.1µM* | ? | -8.1% | ?
Cc1cc2c3nonc3ccc2n1-c1ccccc1 | ? | ? | 21.6%[11.4 µM] | 91.3% | ?
C[N+](C)(C)CCC(=O)c1cccc2ccccc12 | ? | ? | 11.2% | ? | ?
CCC(C)(C(=O)NC1CCCC1)N(Cc1cccs1)C(C)=O (stereo not given) | 8.7% | 16.1% | 3.5% | 19.2% | -11.5%
Cc1ccc2c(c1)[C@H]1OCC[C@H]1[C@@H](c1ccncc1)N2 | -3.9% | -2.1% | -10.5% | -1.9% | 3.9%
CC1(C)CC(=O)C2=C(C1)Oc1ncn(CCCn3ccnc3)c(=N)c1C2c1ccccc1 (stereo not given) | 10.2% | 21.3% | 18.9% | -21.6% | 20.2%
Cc1ccc(N(CC(=O)Nc2cccc(C)c2)S(=O)(=O)c2cccc3nonc23)cc1 | 21.9% | -3.7% | 15.8µM* | 5.6% | ?
CCOC(=O)N1CCC(NC(=O)CCN2C(=O)COc3ccccc32)CC1 | -4.8% | -4.4% | -2.2% | -4.3% | -2.4%
CN(C)c1nc(-c2cccc(NS(C)(=O)=O)c2)nc2ccccc12 | ? | ? | 1.3% | -11.9% | 12.6µM*

Screens (PubChem BioAssay)
